PMC4336329 (PLoS ONE, 2015)
Out of some 310,000 compounds screened, about 14,000 (4.5%) showed an effect of 50% or more. The effect is printed as a negative number. The full list was thinned out, with strong results kept by preference.

biological target: human ether-à-go-go-related gene (hERG) potassium channel (human, UniProt Q12809); experiment: primary screen, population patch clamp on CHO cells stably expressing hERG; higher = less effect of the substance
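Also: peak tail current of the secondary pulse compared with the same well before compound.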

human ether-à-go-go-related gene (hERG) potassium channel, sequence (Q12809 whole entry, looked up): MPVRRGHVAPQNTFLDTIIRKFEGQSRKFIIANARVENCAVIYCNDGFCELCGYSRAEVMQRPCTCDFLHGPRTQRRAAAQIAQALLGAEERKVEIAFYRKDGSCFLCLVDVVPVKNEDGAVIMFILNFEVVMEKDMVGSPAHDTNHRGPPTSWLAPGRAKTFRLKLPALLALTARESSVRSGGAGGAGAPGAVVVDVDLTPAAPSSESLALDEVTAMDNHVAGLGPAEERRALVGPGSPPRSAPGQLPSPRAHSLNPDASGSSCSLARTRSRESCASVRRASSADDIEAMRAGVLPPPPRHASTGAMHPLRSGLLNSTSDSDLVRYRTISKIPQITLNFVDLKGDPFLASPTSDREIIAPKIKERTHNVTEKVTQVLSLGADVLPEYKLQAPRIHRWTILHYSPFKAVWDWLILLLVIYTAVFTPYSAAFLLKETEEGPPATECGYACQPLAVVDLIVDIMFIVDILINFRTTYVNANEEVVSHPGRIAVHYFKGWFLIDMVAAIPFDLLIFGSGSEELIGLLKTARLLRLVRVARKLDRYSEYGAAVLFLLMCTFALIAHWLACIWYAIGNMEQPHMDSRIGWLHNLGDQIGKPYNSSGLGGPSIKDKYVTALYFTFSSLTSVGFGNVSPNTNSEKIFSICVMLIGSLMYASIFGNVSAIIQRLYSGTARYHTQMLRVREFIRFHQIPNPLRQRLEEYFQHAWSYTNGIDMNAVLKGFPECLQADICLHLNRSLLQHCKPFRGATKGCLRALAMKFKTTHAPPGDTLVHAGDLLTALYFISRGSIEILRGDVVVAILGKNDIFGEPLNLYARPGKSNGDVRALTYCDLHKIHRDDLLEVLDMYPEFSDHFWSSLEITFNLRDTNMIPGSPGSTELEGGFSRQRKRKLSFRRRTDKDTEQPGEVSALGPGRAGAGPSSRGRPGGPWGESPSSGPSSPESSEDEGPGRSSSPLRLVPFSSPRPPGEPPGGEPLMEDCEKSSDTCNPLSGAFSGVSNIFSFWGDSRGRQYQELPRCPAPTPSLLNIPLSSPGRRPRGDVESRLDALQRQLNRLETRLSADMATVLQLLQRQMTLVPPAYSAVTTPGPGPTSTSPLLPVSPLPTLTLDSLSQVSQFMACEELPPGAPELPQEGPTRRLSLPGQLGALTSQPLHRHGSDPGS

| SMILES | hERG current change (%, negative = inhibition) at 10uM [%] |
| --- | --- |
| COc1ccc2cc(C(C)C(=O)N3CCC(C)CC3)ccc2c1 (centres unmarked) | -71.9 |
| O=C(Nc1ccccc1)c1cc(-n2cnnc2)ccc1Cl | 9.46 |
| CCOc1ccc(S(=O)(=O)N(C)CC(=O)NCc2ccc3c(c2)OCO3)cc1 | -64.4 |
| COc1cc(C(=O)Nc2ccc3nc(N4CCN(C)CC4)cc(C)c3c2)cc(OC)c1OC | -38.7 |
| COc1ccc(C(C)N2CC34C=CC(O3)C(C(=O)O)C4C2=O)cc1 (centres unmarked) | 8.42 |
| Cc1cc2nc3n(c2cc1C)CC1CC(C(=O)NCc2ccccc2)N(C)C31 (centres unmarked) | -31.4 |
| NC(=O)C1CCN(CC(=O)N2c3ccccc3CCc3ccccc32)CC1 | 19.3 |
| CCc1ccc(CNC(=O)c2ccc(NC(=O)C3=CSCCO3)cc2)cc1 | -23 |
| COc1ccc(NC(=O)NNC(=O)c2ccccc2-n2cccc2)cc1OC | 25.4 |
| CCN(CC)CCCN(Cc1cc2cc3c(cc2[nH]c1=O)OCO3)C(=S)Nc1ccccc1OC | -10.5 |
| O=C(NNC(=O)c1ccc(S(=O)(=O)N2CCOCC2)cc1)c1ccccc1 | 17.5 |
| CC(=O)c1ccc(N2CCN(C(=O)C3CCCN(c4ncnc5c4nc4n5CCCCC4)C3)CC2)cc1 (centres unmarked) | -75.4 |
| Cc1ccc(-n2ncc3c2CCCC3NC(=O)c2csnn2)cc1C (centres unmarked) | -33.2 |
| O=C(c1ccc(F)cc1)N1CCN(c2ccc([N+](=O)[O-])cc2-n2cccc2)CC1 | -65 |
| CC(=O)Nc1cccc(NC(=O)CSc2ccc(-c3cccnc3)nn2)c1 | 7.43 |
| COc1cccc(NC(=O)CN(C)C(=O)c2cc(S(=O)(=O)NCc3ccccc3)ccc2C)c1 | -71.1 |
| O=C(N/N=C/c1ccc(O)c(O)c1O)/C(=C/c1ccc([N+](=O)[O-])cc1)NC(=O)c1ccccc1 | 12.4 |
| Cc1ccc(C(C)C)c(OCC(=O)Nn2c(=O)[nH]c3ccccc3c2=O)c1 | -12.6 |
| O=C(CN1CCOCC1)Nc1ccccc1Sc1ccc(Cl)cc1 | -44.1 |
| O=C1CN(C(=O)COC(=O)CNC(=O)c2ccc(Cl)cc2)c2ccccc2N1 | -6.75 |
| CCOC(=O)c1ccc(NC(=O)C2CCN(C(=O)c3ccc(OC)c(OC)c3)CC2)cc1 | -58.7 |

| SMILES | hERG current change (%, negative = inhibition) at 10uM [%] |
| --- | --- |
| Cc1cc(C)n(CCN(C)C(=O)CCc2nnc(-c3ccc4c(c3)OCO4)o2)n1 | -51.7 |
| COc1ccccc1N1C(=O)CC(Sc2ccccc2N)C1=O (centres unmarked) | 0.966 |
| CN(C)c1cccc2cccc(N(C)C)c12 | -3.13 |
| Cc1oncc1C(=O)NC(C)C | -3.53 |
| Cc1ccc(S(=O)(=O)N2CCCCC2)cc1C(=O)N1CCN(CCO)CC1 | 3.41 |
| CCc1noc(C)c1C(=O)N1CCN(S(=O)(=O)c2cccs2)CC1 | -23.5 |
| O=C(Nc1ccc2c(c1)OCO2)c1cccc2c1C(=O)N(Cc1cccnc1)C2 | -47 |
| CC(NC(=O)c1cc([N+](=O)[O-])cc([N+](=O)[O-])c1)c1ccc(-n2ccnc2)cc1 (centres unmarked) | -73.5 |
| Cc1ccc(NC(=O)CSc2nnc(-c3cccnc3)o2)c(C)c1 | 3.3 |
| O=C(Nc1ccc(S(=O)(=O)N2CCCCCC2)cc1)c1ccco1 | -72.5 |
| COC(=O)Cn1nc(-c2ccccc2)c2cc(Cl)ccc21 | -0.627 |
| CN1CCN(c2ccc(NC(=O)c3ccc(-c4ccc(Cl)cc4)o3)cc2)CC1 | 11.5 |
| CCN(CC)CCN=Cc1c(O)n(CCC2=CCCCC2)c(=O)[nH]c1=O | -65.6 |
| CCCCCn1c(CN2CCN(C)CC2)nc2c1c(=O)n(C)c(=O)n2C | -33.1 |
| CCC(=O)Nc1c2c(nn1-c1cccc(Cl)c1)CS(=O)(=O)C2 | -38.7 |
| CC1CCN(c2ccc3nnc(CCC(=O)Nc4ccc(F)cc4)n3n2)CC1 | -39.6 |
| COc1ccc(-c2c[n+](CC(=O)c3ccccc3)c3n2CCCCC3)cc1.[Br-] | 11.7 |
| CCOC(=O)c1[nH]c2ccc(Br)cc2c1NC(=O)CCN1CCN(C(=O)OCC)CC1 | -44 |
| COC(=O)c1ccc(Oc2nc(NC(C)C)nc(N(C)C)n2)cc1 | 12.5 |
| COc1ccc(OCCN2C(=O)NC3(CCc4ccccc4C3)C2=O)cc1 (centres unmarked) | -49.7 |
| COc1ccccc1C(=O)Nc1ccnn1C1CCN(C(=O)c2ccoc2)CC1 | -47.4 |

| SMILES | hERG current change (%, negative = inhibition) at 10uM [%] |
| --- | --- |
| O=C(CSc1nnc(Cn2c(=O)sc3ccccc32)n1-c1ccccc1)N1CCCCCC1 | -12.5 |
| COc1ccccc1NC(=O)CCC(=O)O | 23.4 |
| COc1cccc(CNS(=O)(=O)c2c(C)nc3sccn3c2=O)c1 | -13.6 |
| Cc1ccc(C2CC(=O)C=C(Nc3ccc(Cl)cc3)C2)cc1 (centres unmarked) | 7.93 |
| COc1ccccc1CNC(=O)CCC(=O)N1CCOc2ccc(Cl)cc21 | -5.43 |
| COc1ccc(Cl)c(NCCC(=O)O)c1 | 15.5 |
| CC(C)(C)C(=O)N1CCN(c2ncccc2C(F)(F)F)CC1 | 1.88 |
| O=C(CN(C1CCCCC1)S(=O)(=O)c1ccccc1)N1CCCC1 | -59.3 |
| CN1/C(=C\P(=O)(N(C)C)N(C)C)C(C)(C)c2ccccc21 | -6.64 |
| COCCN1CC(CNC(=O)c2cc(COc3ccc(C)c(C)c3)on2)CC1=O (centres unmarked) | -20.8 |
| Cc1ccccc1C(=O)Nc1ccnn1C1CCN(C(=O)c2cnsn2)CC1 | -30.4 |
| COc1ccc(C(=O)Nc2cccc(C(=O)NCc3ccccc3)c2)cc1 | 4.28 |
| Cc1cc(C)c(CN2CCN(C(=O)Cn3ccc(NC(=O)OCc4ccccc4)nc3=O)CC2)c(C)c1 | -5.55 |
| COc1cc(C(=O)N2CCN(c3ccc(C)cc3C)CC2)cc(OC)c1OC | -19.7 |
| COc1cccc(SCC2(O)CCN(C(=O)c3ccc(Cl)cc3)CC2)c1 | -69 |
| Cc1c(NC(=O)c2cc(-c3ccccc3)on2)c(=O)n(-c2ccccc2)n1C | -27.7 |
| COc1cccc(CNC(=O)C2CSC3(C)CCC(=O)N23)c1 (centres unmarked) | 6.82 |
| Cn1c(C(=O)NC2CC2)cc(=O)n(C)c1=O | -8 |
| Cc1cccc2cc(CN(Cc3cccnc3)C(=S)NCCCN(C)C)c(=O)[nH]c12 | 3.93 |
| O=C(CN1CCN(c2ccccc2)CC1)Nc1ccc(Oc2ccccc2)cc1 | 15.6 |
